The source of these data is article PMC12136788.

Sequences and labels used below:
B1: chr7:141445308:141445309:+_ENSG00000106028_ENST00000265304|hu_hu|hu_hu_hu_mus_False|48_68 (ssRNA)
RNA: GGGAGUUCUACAGUCCGACGAUCUAUGAUUGUUGUUGCUUGCCGCCUCACAUUGUUUUUAUCCAUGUAUUCACCAUAGUCCACUUUCCCUUCCAAAAAUAUACGAGCCCCCUUUUUCACAUACUGAUAUGCCACAUCUCUGAGCAACAGAGGAUUGAGCAUCA
B2: 120768192_120770490_416_CDS_ENSMUSG00000043207_ENSMUST00000058754|mouse|control|control (ssRNA)
RNA: GGGAGUUCUACAGUCCGACGAUCGCUGAAGGUACUUUUAUCCAGUUGAUACAAUCGAGAUUUCUCAAACGUGUCCGAAUCCAUGAUCUGUUCUAACUCUGCUGGUACGCGAGUCGUCGUUUUGUAUAUCCUUCUCUGCCGCUGCAACAGAGGAUUGAGCAUCA
B3: chr1:163117127:163117128:-_ENSG00000143248_ENST00000313961|hu_mus|hu_hu_hu_mus_False|48_78 (ssRNA)
RNA: GGGAGUUCUACAGUCCGACGAUCUGCUACAAAGGAUGUAACUCAACUCACAGGGCAUGAUUUCAUAGCCUGACCAGAUGACUACUUGAUUAACUCCUUAUAAAAUUCAGAGCGCACAAAGCGGGGCAGAGAAUCCUUCUCCAUCAACAGAGGAUUGAGCAUCA
B4: chr15:76909541:76909542:-_ENSMUSG00000033565_ENSMUST00000166610|perfect_dup|FALSE|FALSE (ssRNA)
RNA: GGGAGUUCUACAGUCCGACGAUCAACAUGAUCAAUAAUUUAUACACAUGGAGAGUAAUACAAAAAAAUAAGGAAUAAAAGCUAAAGAUCUAACUACUCCGACCUUCACAAUUCCAGCUACUUGAUAAUAAUAGGAGUAACCCACAACAGAGGAUUGAGCAUCA
B5: chr20:57570089:57570090:+_ENSG00000101158_ENST00000344018|hu_mus|FALSE|FALSE (ssRNA)
RNA: GGGAGUUCUACAGUCCGACGAUCACUCCCACACACACACAUACAACUCAACAUUACUCUUGGAAACUUAAAGUAACUGACCAUCUGGGUCAUAGGAAGGAAACUUACAUAAACCCUUCAUGAAGUGUCCCAGCUGCUAGAUUCCAACAGAGGAUUGAGCAUCA
B6: chr1:60041781:60041782:+_ENSMUSG00000041040_ENSMUST00000036540|mus_hu|mus_mus_mus_hu_False|18_88 (ssRNA)
RNA: GGGAGUUCUACAGUCCGACGAUCAAGUUUACAAUAGUAAAGUAAAUCAAAUUUAGUCAAAUUUUCUUUUAUUUUCCUUCACAAAAGAAAAUCUUUAUAACCCAGUCCUAGUCUUGGCAGAGAAAGCAGCUAUAAAUUCUGACUCAACAGAGGAUUGAGCAUCA
B7: chr15:76909541:76909542:-_ENSMUSG00000033565_ENSMUST00000166610|perfect_dup|motif|central (ssRNA)
RNA: B4 RNA with U82G, A83G
B8: chr1:163117127:163117128:-_ENSG00000143248_ENST00000313961|hu_mus|hu_hu_hu_mus_False|18_78 (ssRNA)
RNA: B3 RNA with A92G, G123A

Positions count from the first letter of the chain named. Whole data set: some 24,000 sequences, median “enrichment r” near 0.99, cut for the highest 2% near 3.7. For the sample, the highest values were picked, then their nearest neighbours and some sequences at random.

This assay addresses T1, UNK ZnF1-3 (human, UniProt Q9C0B0 31-174).
T1 sequence: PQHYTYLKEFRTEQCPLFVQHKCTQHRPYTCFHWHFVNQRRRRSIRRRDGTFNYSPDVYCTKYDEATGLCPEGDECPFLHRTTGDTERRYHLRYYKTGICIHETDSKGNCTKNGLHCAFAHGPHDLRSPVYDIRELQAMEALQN
Nature of the assay: nsRBNS (natural sequence RNA bind-n-seq); RBNS binding buffer (assumed for nsRBNS): 25 mM Tris pH 7.5, 150 mM KCl, 3 mM MgCl2, 0.01% Triton X-100, 500 ug/ml BSA, 20 U/ml SUPERase-In, 4 C; UNK is unkempt and MSI1 is Musashi-1; names of the RNAs are library labels; protein concentration not given here; high values mean tight binding.
Molecule B1 yielded a binding signal of 0.799 enrichment R. Then B2, with 0.656 enrichment R; and B3, with 1.08 enrichment R. In the case of B4, the binding signal stood at 6.42 enrichment R. On to B5, for which the binding signal came to 1.41 enrichment R. Then B6, with 0.9 enrichment R. The value for B7 was 8.91 enrichment R; that for B8 was 0.919 enrichment R.
